Consider 63 compounds from ChEMBL document CHEMBL3988442, “University of Dundee, Small-Polar-MMV Screening Library” (2021).

This experiment has as its system Leishmania donovani. Put plainly: Leishmania intramacrophage assay. In kind it is functional, organism-based. Details: scale not given: in the data most compounds retested in dose-response had high values.

The campaign covered roughly 69,000 compounds. About 1,000 (1.4%) showed an effect of 50% or more. The full list was thinned out, with strong results kept by preference.

As to `CCc1nc2c(N3CCC4(CC3)CC(=O)N(CC(C)C)C4)ncnc2o1`, the “Percent Effect” value (30.3 µM, […]) is given as 71.44%.
For the compound `CCc1nc2c(N3CCC4(CC3)CNC(=O)C4)ncnc2o1`, the “Percent Effect” value (30.3 µM, […]) amounted to 11.46%.
On the same count and under the same terms, the result for `CCc1nc2c(N3CCC4(CC3)CC(=O)N(CC)C4)ncnc2o1` reads 0.202%.
On the same count and under the same terms, with `CCOCC(=O)N1CCOCC2(CCN(c3ncccn3)C2)C1.O=C(O)C(F)(F)F` (stereo not drawn) the figure was -3.02%.
Take `OCCC1CN(C2CCC2)CCN1C1CCCC1` (stereo not drawn): for the setting “30 µM, 30.03 µM”, the “Percent Effect” value came to 24.92%.
With `Clc1ccccc1CCN1CCN(c2ccc3nncn3n2)CC1`, the “Percent Effect” value (30 µM) was 7.685%.
For `O=C(CN1CCCC(c2ccn[nH]2)C1)Nc1nc2c(s1)CCC2` (stereo not drawn), the “Percent Effect” value (30.3 µM, […]) is recorded as 51.08%.
As to `Cc1cc(C2CCCN(CC(=O)Nc3nc4c(s3)CCC4)C2)n[nH]1` (stereo not drawn), the “Percent Effect” value (30.3 µM, […]) worked out at 34.8%.
`O=C(CN1CCCC(c2ccn[nH]2)C1)N1CCCc2ccccc21` (stereo not drawn): the “Percent Effect” value (30.3 µM, […]) is -7.148%.
For `O=C(CN1CCCC(c2ccn[nH]2)C1)Nc1nncs1` (stereo not drawn), the “Percent Effect” value (30.3 µM, […]) came to 11.72%.
For the compound `O=C(CN1CCCC(c2ccn[nH]2)C1)Nc1nc2c(s1)CCCC2` (stereo not drawn), under “30.3 µM, […]”, the “Percent Effect” value was 57.39%.
With `Cc1nnc(NC(=O)CN2CCCC(c3ccn[nH]3)C2)s1` (stereo not drawn), the “Percent Effect” value (30.3 µM, […]) is recorded as -18.19%.
For `CN(C)CCN1C(=O)CC[C@@H]2[C@H]1CCN2C(=O)c1ccc(C#N)cc1.O=C(O)C(F)(F)F`, the “Percent Effect” value (30.3 µM, […]) is on record as 2.551%.
For the compound `CCc1ccc(CN(CCCn2ccnc2)Cc2ccc(C)s2)o1.O=C(O)CC(O)(CC(=O)O)C(=O)O`, under “30 µM, 30.03 µM”, the “Percent Effect” value was determined as 12.85%.
In the case of `Cc1ccc(CN(CCCn2ccnc2)Cc2c[nH]cn2)s1.O=C(O)CC(O)(CC(=O)O)C(=O)O`, the “Percent Effect” value (30 µM, 30.03 µM) was determined as 29.23%.
Take `CC(NC(=O)N(C)Cc1ccsc1)c1ccc2c(c1)OCO2` (stereo not drawn): the “Percent Effect” value (30 µM, 30.03 µM) is 29.16%.
The same measure, in the same setting: the result for `O=C(Nc1nncs1)NC1CCOc2ccccc21` (stereo not drawn) reads -9.341%.
`Cn1cc(CN2CC[C@H]3O[C@@H](COCc4cccnc4)CC[C@H]32)cn1.O=C(O)C(F)(F)F.O=C(O)C(F)(F)F`: under “30.3 µM, […]”, the “Percent Effect” value came out at 18.07%.
For `O=C(COc1ccccc1)NCC1CCN(Cc2ccsc2)CC1`, under “30.3 µM, […]”, the “Percent Effect” value is 8.301%.
The same measure, in the same setting: with `CCCS(=O)(=O)N1C[C@@H]2CN(Cc3ccoc3)CCO[C@@H]2C1.O=C(O)C(F)(F)F` the figure was 15.12%; with `Cc1ccc(OCCCC(=O)Nc2nonc2C)cc1C`, 1.215%; with `Cc1ccsc1CCNC(=O)CCC(=O)NC1CCCC1`, 16.22%.
On the same count and under the same terms, the result for `Cc1ncsc1-c1nc(-c2cccc(CN3CCOCC3)c2)no1` reads 19.67%.
Turning to `Cc1nn2c(-c3snnc3C)nnc2s1`, where the note is “30.3 µM, […]”, the “Percent Effect” value came out at 93.73%.
On to `Cc1nnsc1-c1nnc2sc(C3CCC3)nn12`, for which, for the setting “30.3 µM, […]”, the “Percent Effect” value is on record as 11.99%.
`Cc1nnsc1-c1nnc2sc(C(C)C)nn12`: where the note is “30.3 µM, […]”, the “Percent Effect” value is given as 39.28%.
In the case of `CCN1CCN(Cc2ccnc(-c3cccnc3)n2)CC1.O=C(O)CC(O)(CC(=O)O)C(=O)O`, the “Percent Effect” value (30 µM, 30.03 µM) stood at 7.725%.
Turning to `Cc1ncsc1C(=O)N(C)Cc1ccsc1`, the “Percent Effect” value (30 µM) is 23.48%.
With `CCc1nc(NCC(=O)N2CCOCC2)c2c(n1)c(C)nn2CC`, the “Percent Effect” value (30 µM, 30.03 µM) worked out at 6.056%.
For `Cc1cc(NC(=O)NCC(C)N2CCc3ccccc32)no1` (stereo not drawn), the “Percent Effect” value (30 µM, 30.03 µM) is recorded as 27.07%.
In the case of `CN(Cc1cccc(CCN)c1)Cc1cccc2ncccc12`, for the setting “30.3 µM, […]”, the “Percent Effect” value worked out at 68.5%.
Regarding `CN(Cc1cccc(OCCO)c1)Cc1cccc2ncccc12`, the “Percent Effect” value (30.3 µM, […]) is 37.97%.
As to `CN(Cc1cccnc1N)Cc1cccc2ncccc12`, the “Percent Effect” value (30.3 µM, […]) worked out at 48.64%.
Turning to `CN(CCCc1cnn(C)c1)C(=O)C1CCC(=O)N(C2CCCC2)C1` (stereo not drawn), the “Percent Effect” value (30.3 µM, […]) was 11.37%.
For `COCCN1CCC(CNC(=O)C2(S(C)(=O)=O)CCCC2)CC1`, the “Percent Effect” value (30.3 µM, […]) is given as 19.2%.
On to `COCCN(C)C(C(=O)O)c1ccc(F)c(C)c1` (stereo not drawn), for which the “Percent Effect” value (30.3 µM, […]) came to 7.085%.
`CC(C)NC(=O)C1CN(Cc2ccc(F)cc2)CC12CCOCC2.O=C(O)C(F)(F)F` (stereo not drawn): the “Percent Effect” value (30.3 µM, […]) was found to be 44.53%.
Still for that read-out and setting: with `NC(CC1CCCC1)c1ccc(Oc2ccccc2)cc1` (stereo not drawn) the figure was 99.72%.
Consider `OC(CN1CCN(CC2CCCCC2)CC1)c1ccccc1` (stereo not drawn), for which, where the note is “30.3 µM, […]”, the “Percent Effect” value was 24.85%.
Turning to `Cl.NC(CC1CCCC1)c1ccccc1` (stereo not drawn), the “Percent Effect” value (30.3 µM, […]) amounted to 14.4%.
Still for that read-out and setting: with `CC(C)N(C)Cc1cc(=O)n2c(n1)CN(S(=O)(=O)C1CC1)CCC2.O=C(O)C(F)(F)F` the figure was 28.49%.
For the compound `CC(C)N1CCO[C@@H]2CN(C(=O)NCc3ccccc3)CC[C@@H]2C1.O=C(O)C(F)(F)F`, where the note is “30.3 µM, […]”, the “Percent Effect” value turned out to be 17.12%.
Take `CN1CCO[C@@H]2CN(C(=O)Cc3cccs3)CC[C@@H]2C1.O=C(O)C(F)(F)F`: the “Percent Effect” value (30.3 µM, […]) was 32.46%.
On to `CC(C)N1CCO[C@@H]2CN(C(=O)Cc3cccs3)CC[C@@H]2C1.O=C(O)C(F)(F)F`, for which, where the note is “30.3 µM, […]”, the “Percent Effect” value is given as 50.53%.
In the case of `CCOC(=O)c1nnc2ccccc2c1N1CCN(CC)CC1`, under “30.3 µM, […]”, the “Percent Effect” value was determined as 18.05%.
In the case of `COc1ccc(-n2ccnc2-c2cnc(N(C)C)nc2)cc1OC`, under “30.3 µM, […]”, the “Percent Effect” value worked out at 25.02%.
Turning to `CCS(=O)(=O)c1ccc(N2CCC(NC(=O)CCC(C)C)CC2)cc1`, the “Percent Effect” value (30 µM, 30.03 µM) was 63.78%.
As for `CCS(=O)(=O)c1ccc(N2CCC(N)CC2)cc1`, the “Percent Effect” value (30.3 µM, […]) was found to be 63.99%.
As for `CCS(=O)(=O)c1ccc(N2CCC(NC(=O)CC3CCCC3)CC2)cc1`, the “Percent Effect” value (30.3 µM, […]) is 22.19%.
With `CCS(=O)(=O)c1ccc(N2CCC(NC(C)=O)CC2)cc1`, the “Percent Effect” value (30 µM, 30.03 µM) is -2.976%.
For the compound `CCNC(=O)NC1CCN(c2ccc(S(=O)(=O)CC)cc2)CC1`, the “Percent Effect” value (30.3 µM, […]) is 12.14%.
Take `CCS(=O)(=O)c1ccc(N2CCC(NC(=O)C(C)SC)CC2)cc1` (stereo not drawn): where the note is “30.3 µM, […]”, the “Percent Effect” value was 27.86%.
With `CC(=O)NCCNCc1cn(CCN2CCSCC2)nc1C`, for the setting “30.3 µM, […]”, the “Percent Effect” value was 28.55%.
Regarding `CN1C[C@H]2CN(Cc3cccc(OC(F)(F)F)c3)CCN2C1=O`, the “Percent Effect” value (30.3 µM, […]) is given as -1.989%.
`O=C(Cc1cc2c(cc1Br)OCCO2)NC1CCS(=O)(=O)C1` (stereo not drawn): where the note is “30.3 µM, […]”, the “Percent Effect” value is 5.517%.
As for `CC(=O)c1ccc(C(=O)N2C[C@@H]3CC[C@H](C2)N(Cc2ccccc2)C3)s1`, under “30.3 µM, […]”, the “Percent Effect” value is reported as 9.144%.
As to `COc1cc(F)cc(CNC(=O)Nc2ccn(CC(F)F)n2)c1`, the “Percent Effect” value (30.3 µM, […]) was 16%.
Still for that read-out and setting: with `NCC1Cc2cc(-c3cncc(C(=O)N4CCOCC4)n3)cc(Cl)c2O1` (stereo not drawn) the figure was 7.347%.
With `NCC1Cc2cc(Cl)cc(-c3cncc(C(=O)N4CCCCC4)n3)c2O1` (stereo not drawn), the “Percent Effect” value (30.3 µM, […]) is given as 74.83%.
The same measure, in the same setting: the result for `Cc1cc2c(c(-c3cnccn3)c1)OC(CN)C2` (stereo not drawn) reads 26.74%; that for `NCC1Cc2cc(-c3cncc(C(=O)N4CCCCC4)n3)cc(F)c2O1` (stereo not drawn), -28.1%.
Take `Cc1cc2c(c(-c3c[nH]c(C)n3)c1)OC(CN)C2` (stereo not drawn): under “30.3 µM, […]”, the “Percent Effect” value is on record as 38.87%.
Same read-out and setting: with `Cc1cc2c(c(-c3cncc(C(=O)N4CCCC4)n3)c1)OC(CN)C2` (stereo not drawn) the figure was 74.06%.
